# From PubChem BioAssay AID2410 (Southern Research Specialized Biocontainment Screening …, 2010)
# Out of some 2,500 compounds screened, about 2,100 (84%) were called active.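 How the source made its calls: active means toxic compounds, whose cell viability fell below 70% of untreated control cells; inactive means the rest.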 So high a share suggests a set chosen from earlier hits. Only a sample is shown. Measured potencies and affinities stand elsewhere.
# Assay: HEp-2 cell cytotoxicity, dose response, cytotoxicity control for RSV inhibitor project, HTS (AID 2410);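 further: cells exposed to compound for six days before readout; 100% = median signal of untreated cell control wells on each plate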
# Conditions: HEp-2 viability, luminescence, cytotoxicity counter-screen; series mostly up to 50 µM; viability: at the top concentration
row,SMILES,viability
1,CCC(CC)NC(=O)COC(=O)c1ccc(NS(=O)(=O)c2ccc3c(c2)OCCO3)cc1,93.9% (inactive)
2,CCOC(=O)c1cc(CC)sc1NC(=O)c1ccc2c(c1)OCCO2,78.4% (inactive)
3,Cc1cccc(Nc2nc(OCC#N)nc(N(C)C)n2)c1,99.8% (inactive)
4,Cc1ccc(S(=O)(=O)N2CCN(CCO)CC2)cc1-c1nnc2c3ccccc3c(C)nn12,110% (inactive)
5,Cc1ccnc(NS(=O)(=O)c2ccc(NC(=O)Cc3ccccc3)cc2)n1,93.4% (inactive)
6,Cc1ccc(C2=NN(C(=O)COc3ncnc4ccccc34)C(c3ccco3)C2)cc1 (stereo not drawn),103% (inactive)
7,O=C1CN2C(=Nc3ccc(Cl)cc3C2c2ccccc2)CN1 (stereo not drawn),90.6% (inactive)
8,O=C1CC(Sc2nnc(-c3ccccc3)o2)C(=O)N1c1ccccc1 (stereo not drawn),93.9% (inactive)
9,CN(CCO)c1nc(N)c2c(N)nc3c(c2c1C#N)CC(=O)N3Cc1cccs1,101% (inactive)
10,Clc1cccc(Nc2ncnc3c2cnn3-c2ccccc2)c1,84% (inactive)
11,Cc1ccc2nc(NC(=O)CCn3c(=O)sc4ccccc43)sc2c1,75.8% (inactive)
12,CCOc1ccc2nc(NC(=O)Cc3cccs3)sc2c1,96.1% (inactive)
13,COc1cc(NC2c3ncccc3C(=O)N2Cc2ccco2)cc(OC)c1OC (stereo not drawn),94.1% (inactive)
14,Cc1ccc(-n2nc3c(=O)n(CCCC(=O)NCC(C)c4ccccc4)nc(C)c3c2C)cc1 (stereo not drawn),75.8% [at 25 µM] (inactive)
15,CC(C(=O)N=Nc1c(O)[nH]c2ccccc12)n1cnc2ccccc2c1=O (stereo not drawn),70.9% (inactive)
16,CCOC(=O)Cc1nnc(Nc2ccc(C)cc2)c2ccccc12,84.4% (inactive)
17,COC(=O)c1c(NC(NC(=O)C(C)(C)C)C(Cl)(Cl)Cl)sc2c1CCC2 (stereo not drawn),84.3% (inactive)
18,Cc1ccc(OCc2ccc(Br)cc2)c([N+](=O)[O-])n1,104% (inactive)
19,COc1ccc(CNC(=O)CCCn2nc(C)c3c(C)n(-c4ccc(C)cc4)nc3c2=O)cc1,93.4% (inactive)
20,O=C(CSc1nc2nc3c(cc2c(=O)n1-c1ccccc1)CCCC3)Nc1cccc2ccccc12,85% (inactive)
21,Nc1c2c(nc3sc4c(c13)CCCC4)-c1ccccc1CC2,77.7% (inactive)
22,Cc1noc(C)c1C(=O)OC(C)C(=O)Nc1ccc(S(=O)(=O)NC(C)C)cc1 (stereo not drawn),86.2% (inactive)
23,CCCCc1cc(=O)oc2c3c(cc(OCC(=O)N4CCC[C@H]4C(=O)O)c12)OC(C)(C)CC3,106% (inactive)
24,Cc1cc(C)c2c(n1)sc1c(N3CCCCC3)ncnc12,118% (inactive)
25,COc1ccc(Cl)cc1NS(=O)(=O)c1c(C)[nH]c(C)c1C(=O)N1CCCCC1,93.7% (inactive)
26,COc1ccc(N(CC(=O)NC2CCCC2)C(=O)c2ccc(C)s2)c(OC)c1,81.1% (inactive)
27,CCCc1c(C(=O)Nc2ccc(C(F)(F)F)cc2)cnn1-c1ccccc1,90.4% (inactive)
28,Cc1cc(C)c(C)c(C(=O)CSc2nnc(-c3ccc4[nH]c(C)c(C)c4c3)o2)c1C,75.9% (inactive)
